The source of these data is PubChem BioAssay.

Activity calls are given as the source filed them.

In test [1] the test system is Wnt5a (protein binding on small-molecule microarray). The test is described as follows: Wnt5a binders on small-molecule microarray, primary screen, biophysical, 635/667 nm fluorescence (AID 1142).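 Note: fluorescence read at 667 nm with signal to noise per printed feature.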 To be noted: 635 nm fluorescence, higher = more signal.
A short description of test [2]: cell viability in Huh7 cells, primary screen, cytotoxicity control for HCV replication inhibitor project, CellTiter-Glo luminescence, basal, 48 h (AID 1143).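 Note: Huh7 hepatoma cells carrying a hepatitis C replication reporter with no stimulus; test concentration not given here.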 To be noted: Huh7 HCV replicon, higher = more signal, called active from +8 up or from −8 down. For orientation: ATP-based viability assays read luminescence as a measure of living cells.
A short description of test [3]: CREB reporter modulators without forskolin, primary screen, cell-based, PC12, CRE-LacZ reporter, unstimulated (AID 1145). To be noted: no forskolin, luminescence, 4.5 h, higher = more signal, called active from +8 up or from −8 down.
The nature of test [4]: CREB reporter modulators under forskolin, primary screen, cell-based, PC12, CRE-LacZ reporter, forskolin-stimulated (AID 1146).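 Note: PC12 cells with 6xCRE LacZ reporter stimulated by forskolin 10 µM; beta-galactosidase reporter signal reflecting CREB driven transcription.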 The following applies: luminescence, 4.5 h, higher = more signal, called active from +8 up or from −8 down.
In test [5] the target is Streptavidin (Streptomyces avidinii) (UniProt P22629). The test is described as follows: streptavidin binders on small-molecule microarray, primary screen, artefact control for SMM compound annotation, biophysical, 635/667 nm fluorescence (AID 1147).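 Note: signal reflects streptavidin binding to arrayed compounds as a control protein.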 The following applies: streptavidin binding, higher = more signal.
Sequence of Streptavidin (Streptomyces avidinii) (P22629 whole entry, looked up): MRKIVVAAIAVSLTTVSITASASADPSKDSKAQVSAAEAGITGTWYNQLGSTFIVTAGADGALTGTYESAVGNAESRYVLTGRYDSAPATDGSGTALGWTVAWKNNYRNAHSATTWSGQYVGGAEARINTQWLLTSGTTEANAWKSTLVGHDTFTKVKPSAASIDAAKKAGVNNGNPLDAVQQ
The nature of test [6]: small-molecule binders of probe aInhba, primary screen, biochemical, small-molecule microarray, 635/667 nm fluorescence (AID 1148).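 Note: score merges 667nm spot fluorescence with signal-to-noise for antibody binding to printed compounds.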 The following applies: higher = more signal.
The target in test [7] is Torsin-1A (Homo sapiens) (UniProt O14656). The test is described as follows: torsin A binders from cell lysate, primary screen, small-molecule microarray, wild-type, 635/667 nm (AID 1149). To be noted: COS7 hTOR1A-WT lysate, 635 nm fluorescence, higher = more signal.
Sequence of Torsin-1A (Homo sapiens) (O14656 whole entry, looked up): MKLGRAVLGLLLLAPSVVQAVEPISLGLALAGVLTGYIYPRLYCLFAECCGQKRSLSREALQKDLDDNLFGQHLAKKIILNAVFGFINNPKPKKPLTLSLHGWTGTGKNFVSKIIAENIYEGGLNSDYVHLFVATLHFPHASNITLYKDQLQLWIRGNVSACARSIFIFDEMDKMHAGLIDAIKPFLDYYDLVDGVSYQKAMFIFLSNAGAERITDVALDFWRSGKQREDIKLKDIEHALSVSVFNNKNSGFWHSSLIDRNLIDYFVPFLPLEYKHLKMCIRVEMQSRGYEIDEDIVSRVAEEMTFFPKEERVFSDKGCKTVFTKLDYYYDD
For test [8] the target is unchanged. The test is described as follows: small-molecule binders of mutant TOR1A in lysate, primary screen, cell lysate, small-molecule microarray, COS7 lysate, 635/667 nm fluorescence (AID 1150).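 Note: score pools 667 nm emission and signal to noise measuring lysate protein binding.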 The following applies: COS7 hTOR1A mutant lysate, 635 nm fluorescence, higher = more signal.
Test [9] deals with Sonic hedgehog protein (Shh). The test is described as follows: small-molecule binders of Shh protein, primary screen, biochemical, small-molecule microarray, 635/667 nm fluorescence (AID 1151).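 Note: Shh protein binding to compounds spotted on small-molecule microarray slides; score combines spot fluorescence intensity with signal-to-noise across triplicate slides.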 To be noted: small-molecule microarray binding, 635 nm fluorescence; higher = more signal.
A short description of test [10]: E. coli DRC41 culture turbidity changes, primary screen, E. coli filamentation inducer project, strain DRC41, OD650, 48 h (AID 1152).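 Note: E. coli MC1000 strain DRC41 lacking acrAB efflux pump and sulA.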 To be noted: E. coli DRC41 (acrAB sulA), higher = more signal, called active from +8 up or from −8 down.
The nature of test [11]: small-molecule binders of probe aLefty1, primary screen, biochemical, small-molecule microarray, 635/667 nm fluorescence (AID 1153).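 Note: score merges spot fluorescence with signal-to-noise ratio from the scanned slide images.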 To be noted: higher = more signal.
A short description of test [12]: PSAC antagonists in infected red cells, primary screen, cell-based, P. falciparum Indochina, OD700, 1 h (AID 1154). To be noted: P. falciparum Indochina infected RBC osmotic lysis, higher = more signal, called active from +8 up or from −8 down.
Test [13] is described as follows: PSAC antagonists in infected red cells, primary screen, cell-based, P. falciparum Indochina, OD700, 2 h (AID 1155).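 Note: lysis reports solute entry through the parasite surface anion channel PSAC; channel blockers reduce lysis of infected cells.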 To be noted: P. falciparum Indochina infected erythrocytes, osmotic lysis OD700; higher = more signal, called active from +8 up or from −8 down.
Test [14] can be described thus: osmotic lysis modulators in infected erythrocytes, primary screen, PSAC antagonist project, cell-based, P. falciparum Indochina, OD700, 3 h (AID 1156). The following applies: higher = more signal, called active from +8 up or from −8 down.
A short description of test [15]: PSAC antagonists in infected red cells, primary screen, cell-based, P. falciparum Indochina, OD700, 18 h (AID 1157). To be noted: P. falciparum Indochina infected erythrocytes, osmotic lysis OD700, 18 h; higher = more signal, called active from +8 up or from −8 down.
The nature of test [16]: modulators of S6 phosphorylation in cells, primary screen, cell-based, A549, cytoblot, luminescence, serum-stimulated (AID 1158).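 Note: serum-stimulated A549 lung adenocarcinoma cells; signal is phosphorylated S6 detected by cytoblot immunostaining with HRP secondary.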 The following applies: A549 phospho-S6 cytoblot, 5 h, higher = more signal.
The target in test [17] is NADPH oxidase 2 (Homo sapiens) (UniProt P04839). Description: NOX2-dependent H2O2 signal modulators, primary screen, NOX inhibitor project, cell-based, HEK293-NOX2, PMA-stimulated, Amplex Red fluorescence (AID 1159). Note: test concentration not given here. To be noted: 45 min, higher = more signal, called active from +8 up or from −8 down.
Sequence of NADPH oxidase 2 (Homo sapiens) (P04839 whole entry, looked up): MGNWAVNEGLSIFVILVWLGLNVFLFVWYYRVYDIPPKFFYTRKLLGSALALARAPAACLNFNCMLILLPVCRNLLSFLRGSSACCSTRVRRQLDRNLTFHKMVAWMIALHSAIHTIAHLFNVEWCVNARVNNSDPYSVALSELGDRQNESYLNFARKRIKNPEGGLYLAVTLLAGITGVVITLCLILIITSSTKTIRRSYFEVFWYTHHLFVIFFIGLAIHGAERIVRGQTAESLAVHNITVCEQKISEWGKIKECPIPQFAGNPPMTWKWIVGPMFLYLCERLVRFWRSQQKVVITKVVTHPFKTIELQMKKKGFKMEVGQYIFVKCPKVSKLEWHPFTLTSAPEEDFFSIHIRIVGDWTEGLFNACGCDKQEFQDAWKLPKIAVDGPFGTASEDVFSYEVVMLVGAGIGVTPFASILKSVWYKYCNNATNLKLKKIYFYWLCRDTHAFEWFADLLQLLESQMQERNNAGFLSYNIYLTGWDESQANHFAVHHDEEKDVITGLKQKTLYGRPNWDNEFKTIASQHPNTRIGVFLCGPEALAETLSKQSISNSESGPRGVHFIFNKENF
Test [18] deals with NADPH oxidase 4 (Homo sapiens) (UniProt Q9NPH5). Description: NOX4-dependent H2O2 signal modulators, primary screen, NOX inhibitor project, cell-based, HEK293-NOX4, tetracycline-induced, Amplex Red fluorescence (AID 1160). The following applies: 45 min, higher = more signal, called active from +8 up or from −8 down.
Sequence of NADPH oxidase 4 (Homo sapiens) (Q9NPH5 whole entry, looked up): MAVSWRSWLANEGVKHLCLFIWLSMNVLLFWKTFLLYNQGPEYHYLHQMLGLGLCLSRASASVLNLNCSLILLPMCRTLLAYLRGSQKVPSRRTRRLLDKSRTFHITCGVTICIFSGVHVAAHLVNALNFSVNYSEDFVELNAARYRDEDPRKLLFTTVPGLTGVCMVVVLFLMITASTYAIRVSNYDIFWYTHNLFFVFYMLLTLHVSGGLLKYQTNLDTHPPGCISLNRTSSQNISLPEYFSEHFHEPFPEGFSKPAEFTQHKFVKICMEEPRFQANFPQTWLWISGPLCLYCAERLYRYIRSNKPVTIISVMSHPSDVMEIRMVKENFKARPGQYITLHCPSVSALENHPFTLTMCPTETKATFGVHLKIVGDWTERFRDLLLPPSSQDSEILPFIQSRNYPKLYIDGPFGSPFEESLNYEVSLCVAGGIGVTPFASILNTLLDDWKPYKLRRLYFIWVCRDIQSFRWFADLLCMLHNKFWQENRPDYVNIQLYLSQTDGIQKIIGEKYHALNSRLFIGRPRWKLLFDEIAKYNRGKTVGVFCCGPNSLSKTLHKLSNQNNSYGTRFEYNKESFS
Test [19] deals with NADPH oxidase 5 (Homo sapiens) (UniProt Q96PH1). The test is described as follows: NOX5-dependent H2O2 signal modulators, primary screen, NOX inhibitor project, cell-based, HEK293-NOX5, Amplex Red fluorescence (AID 1161). The following applies: HEK293-NOX5, ionomycin, 45 min, higher = more signal.
Sequence of NADPH oxidase 5 (Homo sapiens) (Q96PH1 whole entry, looked up): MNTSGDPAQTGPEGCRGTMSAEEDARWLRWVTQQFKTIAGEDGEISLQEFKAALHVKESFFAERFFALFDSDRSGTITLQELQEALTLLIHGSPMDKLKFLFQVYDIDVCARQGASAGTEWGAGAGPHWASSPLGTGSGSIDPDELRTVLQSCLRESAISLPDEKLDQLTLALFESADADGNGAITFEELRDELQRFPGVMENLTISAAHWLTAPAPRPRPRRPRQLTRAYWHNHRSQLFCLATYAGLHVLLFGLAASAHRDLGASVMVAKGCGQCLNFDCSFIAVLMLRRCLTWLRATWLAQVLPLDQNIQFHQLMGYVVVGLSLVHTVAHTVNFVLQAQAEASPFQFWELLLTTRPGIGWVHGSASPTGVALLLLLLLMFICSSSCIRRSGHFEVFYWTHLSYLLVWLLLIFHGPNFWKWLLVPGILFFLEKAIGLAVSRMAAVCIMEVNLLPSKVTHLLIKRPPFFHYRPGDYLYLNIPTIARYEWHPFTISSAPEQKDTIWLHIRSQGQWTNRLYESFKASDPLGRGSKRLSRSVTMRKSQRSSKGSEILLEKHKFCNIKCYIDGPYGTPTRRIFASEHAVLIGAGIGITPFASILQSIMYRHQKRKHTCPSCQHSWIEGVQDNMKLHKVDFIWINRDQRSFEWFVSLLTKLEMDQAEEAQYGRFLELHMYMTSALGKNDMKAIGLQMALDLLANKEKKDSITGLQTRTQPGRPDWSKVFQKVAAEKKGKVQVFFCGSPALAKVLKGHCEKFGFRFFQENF
Test [20] in a line: A549 cell viability effects, profiling panel, calcein-AM fluorescence, 48 h, basal (AID 1162). Note: test concentration not given here. The following applies: higher = more signal.

As to `O=C1O[C@@H](c2ccccc2)[C@@H](c2ccccc2)N2[C@@H](c3ccc(OCCO)cc3)[C@]3(C(=O)Nc4ccc(C#CC5(O)CCCCCC5)cc43)[C@@H](C(=O)NC[C@H](O)c3ccccc3)[C@H]12`, the composite z-score is 0.432 in test [1]; 0.866 in test [5]; 0.0827 in test [6]; 1.2 with Torsin-1A (Homo sapiens) [7]; 0.711 in the test with Torsin-1A (Homo sapiens) [8]; 0.855 in [9]. Further, in test [11], the composite z-score came out at 0.339. The z-score in test [2] is -3.51 (inactive); in test [3] it was 0.0776 (inactive); in [4], -1.71 (inactive); in test [10], 2.35 (inactive); in [12], 1.21 (inactive); in [13], 0.484 (inactive). In addition, the z-score in test [14] was -0.206 (inactive); in test [15], -0.863 (inactive); in test [16], 1.13; in test [17] it was 1.37 (inactive); in test [18], 1.14 (inactive); in [19], 0.427. Also, the z-score in [20] is 0.71.
As to `C=C(/C(=C/C[C@H](OC(C)=O)c1cccc(OCCO)c1)c1cc(C(=O)OC)ccc1OC)C(C)C`, the composite z-score in [1] was -0.0431; in test [5], -0.948; in test [6], -0.128; with Torsin-1A (Homo sapiens) [7], -0.0282; in the test with Torsin-1A (Homo sapiens) [8] it was -0.193; in test [9], 0.237. The molecule further yielded a composite z-score in test [11] of -0.191. Besides, the z-score is -0.802 (inactive) in test [2]; 11.7 (active) in test [3]; -1.02 (inactive) in [4]; 1.81 (inactive) in [10]; 6.36 (inactive) in test [12]; 1.29 (inactive) in test [13]. The z-score was 2.46 (inactive) in test [14]; 0.576 (inactive) in test [15]; -0.228 in [16]; 2.19 (inactive) in test [17]; 1.84 (inactive) in test [18]; -1.06 in test [19]. Further, the z-score in [20] was 1.75.
Turning to `COCCOC(=O)N1C(=O)[C@@]2(c3cc(C#CCCO)ccc31)[C@H](c1ccccc1OCCO)N1[C@H](c3ccccc3)[C@H](c3ccccc3)OC(=O)[C@H]1[C@@H]2C(=O)NC[C@H](O)c1ccccc1`, the composite z-score amounted to 0.142 in test [1]; 0.506 in test [5]; 0.209 in test [6]; 1.94 with Torsin-1A (Homo sapiens) [7]; 0.552 with Torsin-1A (Homo sapiens) [8]; 1.56 in test [9]. Further, in test [11], the composite z-score was -0.0222. In addition, the z-score in test [2] is -4.1 (inactive); in test [3] it was 1.42 (inactive); in [4], -1.44 (inactive); in test [10] it was 2.96 (inactive); in test [12] it was 3.88 (inactive); in [13], 0.965 (inactive). The z-score in [14] is 0.673 (inactive); in [15] it was 0.442 (inactive); in test [16], 2.31; in test [17], 1.59 (inactive); in test [18] it was 1.52 (inactive); in test [19] it was -0.0153. The z-score in test [20] was 2.07.
Take `[N-]=[N+]=NCc1ccccc1C[C@@]1(C(=O)NCc2ccccc2)N=C(c2ccc(OCCCO)cc2)O[C@@H]1c1ccccc1`: the composite z-score in test [1] is 0.238; in test [5] it was 0.229; in [6], -0.025; in the test with Torsin-1A (Homo sapiens) [7], 0.0526; with Torsin-1A (Homo sapiens) [8], 1.48; in [9] it was -0.353. The same molecule registered a composite z-score in test [11] of 0.277. Besides, the z-score is -5.27 (inactive) in [2]; 0.596 (inactive) in test [3]; -0.942 (inactive) in test [4]; 1.75 (inactive) in [10]; 21 (active) in test [12]; 5.58 (inactive) in test [13]. The z-score in test [14] was 1.81 (inactive); in test [15] it was -0.217 (inactive); in test [16] it was 0.969; in test [17], 1.2 (inactive); in test [18], 0.964 (inactive); in test [19] it was 0.0832. Also, the z-score in [20] is -2.22.
